# ST2 inh: inhibitors of human ST2 (IL1RL1) binding to IL-33, primary screen, biochemical, AlphaLISA; hit rate 2.3% among 78,000; AlphaLISA ST2-Fc/biotin-IL-33 interaction, 1 h; inhibition, % for hits at 17 µM; Interleukin-1 receptor-like 1 (Homo sapiens), Q01638; AID 1259354, 2018; in the data active = inhibition above about 30%
# Target sequence (Q01638 whole entry, looked up): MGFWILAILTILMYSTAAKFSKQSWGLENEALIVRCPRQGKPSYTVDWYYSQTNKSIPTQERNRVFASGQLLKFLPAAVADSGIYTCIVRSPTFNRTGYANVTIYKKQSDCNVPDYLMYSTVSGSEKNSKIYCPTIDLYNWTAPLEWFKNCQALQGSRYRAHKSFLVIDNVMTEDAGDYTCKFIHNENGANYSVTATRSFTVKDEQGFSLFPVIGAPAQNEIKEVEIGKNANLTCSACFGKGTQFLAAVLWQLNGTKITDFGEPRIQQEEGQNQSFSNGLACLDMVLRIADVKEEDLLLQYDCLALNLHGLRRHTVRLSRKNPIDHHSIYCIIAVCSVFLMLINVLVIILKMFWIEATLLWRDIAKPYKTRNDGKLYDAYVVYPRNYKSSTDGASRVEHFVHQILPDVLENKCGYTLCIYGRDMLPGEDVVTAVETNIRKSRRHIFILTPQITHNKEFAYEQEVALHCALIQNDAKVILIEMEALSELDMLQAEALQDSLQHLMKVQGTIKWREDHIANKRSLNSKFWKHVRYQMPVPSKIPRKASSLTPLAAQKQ
# * marks the source's active call; other numbers are inactive results; i = inactive. The sample as a whole holds a higher share of hits than the screen did.
SMILES,ST2 inh
CCc1ccc(C2=C(C)C(=O)N(CC(=O)Nc3c(F)cc(F)cc3Br)S2(=O)=O)cc1,i
COc1cc(CN2CCN(c3ncccn3)CC2)c([N+](=O)[O-])cc1OC,i
COc1ccc(S(=O)(=O)N2CCN(c3nc(C)cc(Nc4ccccc4)n3)CC2)cc1C,34%*
O=C1NC(=Nc2ccc(Cl)cc2)SC1Cc1ccccc1 (stereo not drawn),i
COc1ccc(CC(=O)N(C)CC2CCCN(CCc3cccc(C(F)(F)F)c3)C2)cc1 (stereo not drawn),i
COc1ccc(N2C(=O)c3cccnc3C2=O)c(OC)c1,i
COC(=O)Oc1ccc2c(=O)c(Oc3ccc(C)cc3)coc2c1,30%*
COc1ccccc1NC(=O)c1ccc(OC)c(OC)c1,i
O=C(CNS(=O)(=O)c1ccc(Br)s1)N1CCN(Cc2ccccc2)CC1,i
O=C1C(=C(c2ccccc2)c2ccccc2)C(=O)c2ccccc21,39%*
COc1ccc(F)c(-c2cc(C)cnc2-n2cnnc2)c1,i
COc1cc(C(=O)N2CCN(Cc3cccc(F)c3)CC2)cc(OC)c1OC,i
Cc1cc2c3c([nH]c2cc1S(=O)(=O)Nc1ccc(S(N)(=O)=O)cc1)CC(C)(C)CC3=O,i
O=C(c1cccnc1)N1CCc2c(ncnc2N2C[C@H]3CC[C@@H](C2)N3)C1,i
COc1cc(NS(=O)(=O)c2ccc(NC(C)=O)cc2)c(OC)cc1Cl,i
O=C(O)CCC(=O)c1ccccc1,i
Cc1ccc(N=Cc2c(Nc3cccc(Cl)c3)nc3c(C)cccn3c2=O)cc1,i
COc1ccc(-c2csc(NC(=O)C3CC=CCC3C(=O)O)n2)cc1 (stereo not drawn),i
CC(C)CCN(C)C1CCN(S(=O)(=O)c2ccc(C(C)(C)C)cc2)CC1,i
COc1ccc(C(=O)Nc2ccc([N+](=O)[O-])cc2)cc1,i
CN(CCNC(=O)C1(c2ccccc2F)CC1)S(C)(=O)=O,i
O=C(CC1CCCCC1)Nc1cccnc1,i
COc1ccc(-c2nc(CN3CCCC(C(N)=O)C3)c(C)o2)c(OC)c1C (stereo not drawn),i
O=C(CSc1nc2sc3c(c2c(=O)n1-c1ccccc1)CCCC3)NCc1cccs1,i
Cc1ncc2c(c1CNC(=O)/C=C/c1ccccc1)CCN(C(=O)C1Cc3ccccc3O1)C2 (stereo not drawn),i
SMILES,ST2 inh
CCOc1ccc(C2Nc3cccc4cccc(c34)N2)cc1,36%*
O=C(Nc1c[nH]c(=O)[nH]c1=O)c1ccc(N2C(=O)C3C4C=CC(C4)C3C2=O)cc1 (stereo not drawn),i
COc1ccccc1NC(=O)C1c2cc(OC)c(OC)cc2C(=O)N(C)C1c1cccs1 (stereo not drawn),i
CCC(C)N1C(=O)c2ccccc2C1C(=O)NC1CCCC(C)C1C (stereo not drawn),i
CCC(=O)N1c2ccccc2-c2nnc(SC)nc2OC1c1ccc(C)o1 (stereo not drawn),i
COc1ccc(CN2c3cccc[n+]3CC2(O)c2ccc(Cl)cc2)cc1 (stereo not drawn),i
Clc1cc(Cl)c2c(c1)C=C1CCCCC1(N1CCOCC1)O2 (stereo not drawn),i
CCCCCN=Cc1sc2ccc(OCC)cc2c1O,33%*
Cc1nn(C(=O)C2CC2)c(C)c1Sc1ccccc1,i
COc1ccc(NC(=O)CC2SC(N)=NC2=O)c([N+](=O)[O-])c1 (stereo not drawn),i
NCCNCCOc1cccc(Br)c1,i
CSc1ccc(-c2nc(CSCC(=O)NCCN(C)C)c(C)o2)cc1,i
CC1CCN(C(=O)Cn2c(=O)n(-c3ccc(F)cc3F)c(=O)c3sccc32)CC1,i
Cc1ccc(-c2nnc([C@H]3CCN(CC4CC4)C3)o2)cc1,i
CCOc1ccc(S(=O)(=O)Nc2ccc(OC)cc2OC)c2cccnc12,i
O=C(Nc1ccc(Br)cc1)c1ccccc1,i
O=c1/c(=C/c2cccnc2)sc2n1CN(c1cccc(C(F)(F)F)c1)CN=2,i
COc1ccccc1-n1c(O)c(C=Nc2ccc(C(F)(F)F)cc2)c2ccccc2c1=O,33%*
O=C(NCC1CCCO1)c1ccccc1Sc1ccc([N+](=O)[O-])cc1 (stereo not drawn),i
COCCNC(=O)c1cc2cc3ccc(Cl)cc3nc2o1,i
COc1ccccc1N=Cc1cccc([N+](=O)[O-])c1O,i
Cc1nonc1CN(C)C(=O)C(C)N(c1ccccc1)S(C)(=O)=O (stereo not drawn),i
CCCN(CCC)C(=O)c1cc2c(=O)n3ccccc3nc2n1C,i
O=C(c1ccc(C(F)(F)F)cc1)N1CCN=C1SCc1ccccc1,i
COc1ccc(N2CCSC2C(=O)c2ccccc2)cc1 (stereo not drawn),32%*
SMILES,ST2 inh
N#Cc1c(N=CN2CCCCC2)sc2c1CCCCC2,35%*
CC(C)(C)NCc1ccc([N+](=O)[O-])cc1,i
O=C(NCc1ccco1)c1cccn2c(=O)c3cc4ccccc4cc3nc12,i
COc1cccc2cc(C(=O)NC(C)=O)c(=Nc3ccc(C(F)(F)F)cc3)oc12,i
C=CCNC(=O)C(C)SCc1ccccc1 (stereo not drawn),i
CCCNC(=O)COc1cc(C)ccc1C,i
Oc1oc(-c2ccc(Br)cc2)nc1C=Nc1cccc(C(F)(F)F)c1,i
O=C(Nc1ccc(-c2nc3ncccc3o2)cc1)c1cccnc1,i
Clc1ccccc1/C=C/C=Nc1ccc(N2CCOCC2)cc1,38%*
COc1ccc(C2=Nc3ccccc3N=C(c3cc(OC)ccc3O)C2)cc1,i
CCc1ccc(S(=O)(=O)N=C2C=C(Nc3ccccc3OC)C(=O)c3ccccc32)cc1,95%*
CNC(=O)C1CCC(Cn2c(=O)c3sccc3n(CC(=O)Nc3ccc4c(c3)OCO4)c2=O)CC1 (stereo not drawn),i
CC(C)c1ccc(NC(=O)O[C@@H]2CO[C@H]3[C@@H]2OC[C@@H]3NC(=S)Nc2ccccc2)cc1,i
COC(=O)CCNC(=O)c1nn(CC2CC2)c2c1CN(C(=O)c1sccc1Cl)CC2,i
O=C1NC(=O)/C(=C\c2ccc(-c3ccc(Cl)c([N+](=O)[O-])c3)o2)S1,69%*
CCOc1cc(CN2CCCN(C)CC2)ccc1OC,i
Cc1cc(Br)ccc1NC(=O)c1cc2c(=O)n3cccc(C)c3nc2s1,i
CC(=O)Sc1nc(O)c(C=C2C=c3ccc(C)cc3=NC2=O)[nH]1,31%*
CC(=O)c1sc(NC(=O)c2ccc(S(=O)(=O)N3CCc4ccccc43)cc2)nc1C,i
CN(C)c1ccc(/C=C/c2nc(=O)c3ccccc3o2)cc1,55%*
C=CCn1c2nc3ccccc3nc2c2cccc(C)c21,i
COc1ccc(-n2c(CCN)n[nH]c2=O)cc1OC,i
COc1ccccc1NC1=CC(=NS(=O)(=O)c2ccc(F)cc2)c2ccccc2C1=O,95%*
COc1ccc2oc(=O)c(NC(=O)/C=C/c3ccc(Cl)cc3Cl)cc2c1,i
CCOc1cccc(/C=C/c2ccc3cccc(O)c3n2)c1OC,54%*
Cc1c(C(=O)N2CCC(C)CC2)sc2ncnc(N3CCN(c4ccccn4)CC3)c12,i
COc1ccc(-c2csc(/C(C#N)=C/c3ccccc3OC)n2)cc1,40%*
Cc1cccc(N=Cc2c(Nc3cccc(C)c3)nc3ccccn3c2=O)c1,44%*

# Source: PubChem BioAssay (Paczesny and Yang Labs, IUPUI and University of Michigan)
